Screening results deposited in PubChem by several laboratories.
MEKK2 WT-MEK5 = raises or lowers MEK5 binding to wildtype human MEKK2 PB1 domain; binding response (% of control), % at 10 µM; bead flow cytometry, Alexa488-MEK5 binding to MEKK2 WT; actives lie on both sides; Q9Y2U5; hit rate 1.1% among 290,000; in the data active = binding response below about 67% or above about 130%; inconclusive = no clear call, values can overlap the other calls; inactive = in between
MEKK2mut PB1 HTS = signal of MEK5 binding to mutant human MEKK2 PB1 domain; hit rate 0.35% among 290,000; bead flow cytometry, Alexa488-MEK5 binding to MEKK2 mutant; percent response, % at 10 µM; in the data active = percent response above about 24%, passing the limit was not always enough
UBC13 polyUb = inhibitors of human UBC13 polyubiquitin chain formation; TR-FRET; inhibition, % at 20 µM; P61088; hit rate 0.47% among 330,000; in the data active = inhibition above about 45%, passing the limit was not always enough; inconclusive = no clear call, values can overlap the other calls
Target sequence (P61088 whole entry, looked up): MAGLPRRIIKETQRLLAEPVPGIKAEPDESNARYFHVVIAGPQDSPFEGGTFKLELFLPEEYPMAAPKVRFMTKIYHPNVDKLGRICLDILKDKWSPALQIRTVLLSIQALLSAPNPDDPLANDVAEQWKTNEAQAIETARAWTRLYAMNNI
MEKK3 PB1 HTS = MEKK3-MEK5 PB1 interaction, increase or decrease. bead-based flow cytometry, Alexa488-MEK5 binding to MEKK3; actives lie on both sides; 0 = blocked by unlabeled MEK5, 100 = vehicle. binding response (% of control), % at 10 µM. hit rate 1.4% among 290,000. AID 1529;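 active = binding response more than 3 SD above or below the average of its plate-row segment, actives on both sides; inconclusive = wells at one plate position flagged as instrument error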;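 also: Alexa488 bead fluorescence after subtracting the streptavidin-only scavenger bead signal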
Target sequence (Q99759 whole entry, looked up): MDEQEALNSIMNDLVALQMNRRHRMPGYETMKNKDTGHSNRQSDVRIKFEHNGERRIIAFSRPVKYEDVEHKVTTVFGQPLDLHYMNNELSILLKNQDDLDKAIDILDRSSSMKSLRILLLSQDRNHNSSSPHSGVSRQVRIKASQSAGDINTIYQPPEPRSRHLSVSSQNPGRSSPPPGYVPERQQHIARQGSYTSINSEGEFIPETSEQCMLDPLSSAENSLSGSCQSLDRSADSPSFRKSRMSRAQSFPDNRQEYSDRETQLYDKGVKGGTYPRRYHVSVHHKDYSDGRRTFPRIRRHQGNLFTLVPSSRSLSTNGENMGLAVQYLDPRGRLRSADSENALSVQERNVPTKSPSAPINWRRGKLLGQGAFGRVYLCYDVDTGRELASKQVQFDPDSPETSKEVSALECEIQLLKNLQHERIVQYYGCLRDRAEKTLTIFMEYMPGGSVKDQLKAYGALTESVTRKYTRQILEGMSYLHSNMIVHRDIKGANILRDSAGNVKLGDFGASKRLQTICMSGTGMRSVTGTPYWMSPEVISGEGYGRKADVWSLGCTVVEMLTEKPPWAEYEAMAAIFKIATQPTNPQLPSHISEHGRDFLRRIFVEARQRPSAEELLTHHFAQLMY
Rce1 inh = yeast Ras-converting enzyme inhibition | calls only | AID 2563 | yeast membranes, quenched prenylated peptide cleavage fluorescence | hit rate 0.27% among 290,000 | Q03530;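 active = fall in fluorescence gain of 50% or more versus controls, with final raw signal at or below 3038400; inconclusive = same 50% fall but final raw signal above 3038400; inactive = fall in fluorescence gain under 50%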
MEKK2wt confirm = raises or lowers MEK5 binding to wildtype human MEKK2, retest; shares compounds with MEKK3 PB1 HTS; bead flow cytometry, Alexa488-MEK5 binding to MEKK2 WT; actives lie on both sides; binding response (% of control), % at 10 µM; hit rate 2.4% among 5,900; AID 1892; in the data active = binding response below about 16% or above about 210%; inactive = in between
MEKK2mut confirm = signal of MEK5 binding to mutant human MEKK2, retest | percent response, % at 10 µM | hit rate 2% among 5,900 | shares compounds with MEKK3 PB1 HTS | AID 1893 | bead flow cytometry, Alexa488-MEK5 binding to MEKK2 mutant; in the data active = percent response mostly above about 71%, no sharp cut-off; inactive = mostly below about 38%;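 also: higher means compound restores mutant binding toward wildtype level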
MEKK3-MEK5 inh = confirmation of inhibitors of MEK5 binding to human MEKK3; hit rate 1.8% among 5,900; binding response (% of control), % at 10 µM; bead flow cytometry, Alexa488-MEK5 binding to MEKK3; active compounds read low; shares compounds with MEKK3 PB1 HTS;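 active = binding response below 72% of control, or above a set upper limit, though filed actives all read lower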;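 also: lower values mean stronger disruption of MEK5 binding to MEKK3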
Large screens that a line does not name were inactive (follow-up assays come after a bar, where shown); [ ] = dose if it differs, or a comment. Hits are enriched below; roughly 2.5% of the tested compounds scored in any of these assays.

CC(Sc1nnc(C2CC2)n1N)C(=O)NC1CCCCC1C (configuration not stated)	none
COCCCN1C(=O)c2ccc(C(=O)OCC(=O)N(C)c3ccccc3)cc2C1=O	none
S=C(Nc1ccccc1)Nc1ccc(Cl)cc1Cl	none
COc1ccc(/C=N/NC(=O)Cn2cnc3c2c(=O)n(C)c(=O)n3C)c(OC)c1OC	MEKK3 PB1 HTS 71[inhibitor] | MEKK2wt confirm inactive | MEKK2mut confirm inactive | MEKK3-MEK5 inh inactive
CCCCNCC(O)(c1ccc(Cl)cc1)c1ccc(Cl)cc1	MEKK2 WT-MEK5 146 | MEKK2wt confirm inactive | MEKK2mut confirm inactive | MEKK3-MEK5 inh inactive
CCOc1nc(OCC)c2cnn(C)c2n1	none
CN(C)CCNC(=O)/C=N/O	none
O=C(NCCCN1CCOCC1)c1ccc2c(=O)n(Cc3ccc(Cl)cc3)c(=S)[nH]c2c1	none
CCN(CCCNC(=O)CCn1c(=O)[nH]c2ccccc2c1=O)c1ccccc1	MEKK2 WT-MEK5 44[inhibitor], MEKK3 PB1 HTS 34[inhibitor] | MEKK2wt confirm inactive | MEKK2mut confirm inactive | MEKK3-MEK5 inh inactive
CC(C)c1nc2ccc(Br)cn2c1NC1CCCC1	MEKK3 PB1 HTS 129 | MEKK2wt confirm inactive | MEKK2mut confirm inactive | MEKK3-MEK5 inh inactive
COc1ccc(CNCCc2ccc(Cl)cc2)cc1OCc1ccccc1	MEKK2 WT-MEK5 2.0[inhibitor], MEKK3 PB1 HTS 2.0[inhibitor] | MEKK2wt confirm inactive | MEKK2mut confirm inactive | MEKK3-MEK5 inh inactive
COc1cccc(-n2c(C)n[nH]c2=O)c1	MEKK2 WT-MEK5 3.0[inhibitor], MEKK3 PB1 HTS 3.0[inhibitor] | MEKK2wt confirm inactive | MEKK2mut confirm inactive | MEKK3-MEK5 inh inactive
O=C(CCl)Nc1cc(S(=O)(=O)N2CCCCCC2)ccc1Cl	MEKK3 PB1 HTS 130 | MEKK2wt confirm inactive | MEKK2mut confirm inactive | MEKK3-MEK5 inh inactive
O=C(NCCN1C(=O)S/C(=C\c2cccs2)C1=O)[C@H](Cc1ccccc1)N1C(=O)c2ccccc2C1=O	none
O=C1CC2(CCN(C(=O)c3cccc([N+](=O)[O-])c3)CC2)Oc2ccccc21	none (no result: MEKK2 WT-MEK5, MEKK2mut PB1 HTS, MEKK3 PB1 HTS)
CCNc1ccc(Br)cc(C(=O)/C=C/c2c(Cl)cccc2Cl)c1=O	MEKK2 WT-MEK5 47[inhibitor] | MEKK2wt confirm inactive | MEKK2mut confirm inactive | MEKK3-MEK5 inh inactive
Cc1ccc(C)c2c1N(Cc1ccccc1)C(=O)C21OCCO1	none
Cc1ccc(NC(=O)COc2ccc3c(c2)CCC3)nc1	none (no result: MEKK2 WT-MEK5, MEKK2mut PB1 HTS, MEKK3 PB1 HTS)
O=C1CC[C@H](O)CCN1[C@H](CSc1ccccc1)Cc1ccccc1	none
Cc1ccc(S(=O)(=O)N2CCC(C(=O)NCCN3CCCCCC3)CC2)cc1	MEKK2 WT-MEK5 170, MEKK2mut PB1 HTS 34 | MEKK2wt confirm inactive | MEKK2mut confirm inactive | MEKK3-MEK5 inh inactive
Cc1ccccc1-c1nn(-c2ccc(F)cc2F)cc1CNC1CC1	none (no result: Rce1 inh)
O=C(NC1CC2CCCC(C1)N2Cc1ccccc1)c1ccc([N+](=O)[O-])cc1 (configuration not stated)	none
COc1ccccc1-c1cc(C(=O)N/N=C/C=C/c2ccccc2[N+](=O)[O-])c2ccccc2n1	none
CCN(CC)C(=O)c1ccc(/C=C/c2c[nH]c3ccccc23)[n+](C)c1	none
Cc1nc2ccccc2nc1OCc1cccc(Cl)c1	MEKK3 PB1 HTS 128 | MEKK2wt confirm inactive | MEKK2mut confirm inactive | MEKK3-MEK5 inh inactive
O=C(O)CC(CC(=O)N1CCN(C(=O)c2ccco2)CC1)c1ccccc1 (configuration not stated)	none
COc1ccc(CCNC(=O)/C(=C/c2cccnc2)NC(=O)c2ccccc2)cc1	MEKK3 PB1 HTS 128.0 | MEKK2wt confirm inactive | MEKK2mut confirm inactive | MEKK3-MEK5 inh inactive
CC(=O)Nc1ccc2nc(CN3CCN(Cc4ccc(F)cc4)C(CCO)C3)ccc2c1 (configuration not stated)	none
COc1ccc(/C=N/n2cnc3c([nH]c4ccc(C)cc43)c2=O)cc1CN1CCCC1	MEKK2 WT-MEK5 159, MEKK3 PB1 HTS 132 | MEKK2wt confirm inactive | MEKK2mut confirm inactive | MEKK3-MEK5 inh inactive
COc1ccc(CCNC(=O)C(=O)NCc2ccccn2)cc1	MEKK3 PB1 HTS 135.0 | MEKK2wt confirm inactive | MEKK2mut confirm inactive | MEKK3-MEK5 inh inactive
CS(=O)(=O)N1N=C(c2ccccc2)CC1c1ccc2c(c1)OCO2 (configuration not stated)	MEKK3 PB1 HTS 20.0[inhibitor] (no result: MEKK2 WT-MEK5, MEKK2mut PB1 HTS, UBC13 polyUb) | MEKK2wt confirm inactive | MEKK2mut confirm inactive | MEKK3-MEK5 inh 68.0
O=C(CN1C(=O)COc2ccccc21)c1ccc(Cl)cc1	MEKK3 PB1 HTS 122 | MEKK2wt confirm inactive | MEKK2mut confirm inactive | MEKK3-MEK5 inh inactive
O=C(CSc1ncnc2ccccc12)c1cccs1	MEKK3 PB1 HTS 63.0[inhibitor] | MEKK2wt confirm inactive | MEKK2mut confirm inactive | MEKK3-MEK5 inh inactive
CC(C)NCC1CCc2cc(CO)c([N+](=O)[O-])cc2N1 (configuration not stated)	none
CC(=O)c1cccc(NC(=S)N2CCN(S(=O)(=O)c3ccccc3)CC2)c1	none
N#CC1=C(N)Oc2cc(O)ccc2C1c1cccnc1 (configuration not stated)	MEKK3 PB1 HTS 132.0 (no result: Rce1 inh) | MEKK2wt confirm inactive | MEKK2mut confirm inactive | MEKK3-MEK5 inh inactive
Cc1ccc2nc(NC(=O)CCNS(=O)(=O)c3cccs3)sc2c1	none
CCCCNC(=O)Cn1nc([N+](=O)[O-])c([N+](=O)[O-])c1C	none
Cc1ccc(-c2nc3ccccc3c(=O)n2CCCN2CCOCC2)cc1	none
CCOC(=O)Cc1c(C)nc(Cc2ccc(OC(C)C)cc2)[nH]c1=O	none
Oc1ccc(-c2n[nH]c(=S)n2-c2ccc3c(c2)OCCO3)c(O)c1	MEKK3 PB1 HTS 70.0[inhibitor] (no result: UBC13 polyUb) | MEKK2wt confirm inactive | MEKK2mut confirm inactive | MEKK3-MEK5 inh inactive
CNS(=O)(=O)c1cccc(C(=O)OCC(=O)/C=C2/N(C)c3ccccc3C2(C)C)c1	MEKK3 PB1 HTS 131 | MEKK2wt confirm inactive | MEKK2mut confirm inactive | MEKK3-MEK5 inh inactive
CC(=O)c1cccc(NC(=O)CCc2nc3sc4c(c3c(=O)[nH]2)CCCC4)c1	none (no result: MEKK2 WT-MEK5, MEKK2mut PB1 HTS, MEKK3 PB1 HTS)
CCOc1cc(CNCCCN2CCOCC2)ccc1OCC(=O)Nc1cccc2ccccc12	MEKK2 WT-MEK5 141 | MEKK2wt confirm inactive | MEKK2mut confirm inactive | MEKK3-MEK5 inh inactive
COc1cc2c3nnc(-c4ccc(F)cc4)c-3cn(Cc3ccccc3F)c2cc1OC	none (no result: UBC13 polyUb, Rce1 inh)
COc1ccc(CNCC(O)(c2ccc(Cl)cc2)c2ccc(Cl)cc2)cc1	MEKK2 WT-MEK5 154 | MEKK2wt confirm inactive | MEKK2mut confirm inactive | MEKK3-MEK5 inh inactive
CCOC(=O)C1CCCN(c2oc(-c3ccc(OC)cc3)nc2C#N)C1 (configuration not stated)	Rce1 inh inconclusive
O=C(C[n+]1cccc2ccccc21)c1ccc(NC(=O)c2ccccc2)cc1	MEKK3 PB1 HTS 37[inhibitor] (no result: MEKK2 WT-MEK5, MEKK2mut PB1 HTS) | MEKK2wt confirm inactive | MEKK2mut confirm inactive | MEKK3-MEK5 inh inactive
CC(=O)N1c2ccc(S(=O)(=O)N3CCC(C(=O)Nc4cccc(C(F)(F)F)c4)CC3)cc2CC1C (configuration not stated)	none
